Here are results for 40 targets from the supplement of paper PMC11001985.

Chain of UniProt Q15149 (Q15149 whole entry): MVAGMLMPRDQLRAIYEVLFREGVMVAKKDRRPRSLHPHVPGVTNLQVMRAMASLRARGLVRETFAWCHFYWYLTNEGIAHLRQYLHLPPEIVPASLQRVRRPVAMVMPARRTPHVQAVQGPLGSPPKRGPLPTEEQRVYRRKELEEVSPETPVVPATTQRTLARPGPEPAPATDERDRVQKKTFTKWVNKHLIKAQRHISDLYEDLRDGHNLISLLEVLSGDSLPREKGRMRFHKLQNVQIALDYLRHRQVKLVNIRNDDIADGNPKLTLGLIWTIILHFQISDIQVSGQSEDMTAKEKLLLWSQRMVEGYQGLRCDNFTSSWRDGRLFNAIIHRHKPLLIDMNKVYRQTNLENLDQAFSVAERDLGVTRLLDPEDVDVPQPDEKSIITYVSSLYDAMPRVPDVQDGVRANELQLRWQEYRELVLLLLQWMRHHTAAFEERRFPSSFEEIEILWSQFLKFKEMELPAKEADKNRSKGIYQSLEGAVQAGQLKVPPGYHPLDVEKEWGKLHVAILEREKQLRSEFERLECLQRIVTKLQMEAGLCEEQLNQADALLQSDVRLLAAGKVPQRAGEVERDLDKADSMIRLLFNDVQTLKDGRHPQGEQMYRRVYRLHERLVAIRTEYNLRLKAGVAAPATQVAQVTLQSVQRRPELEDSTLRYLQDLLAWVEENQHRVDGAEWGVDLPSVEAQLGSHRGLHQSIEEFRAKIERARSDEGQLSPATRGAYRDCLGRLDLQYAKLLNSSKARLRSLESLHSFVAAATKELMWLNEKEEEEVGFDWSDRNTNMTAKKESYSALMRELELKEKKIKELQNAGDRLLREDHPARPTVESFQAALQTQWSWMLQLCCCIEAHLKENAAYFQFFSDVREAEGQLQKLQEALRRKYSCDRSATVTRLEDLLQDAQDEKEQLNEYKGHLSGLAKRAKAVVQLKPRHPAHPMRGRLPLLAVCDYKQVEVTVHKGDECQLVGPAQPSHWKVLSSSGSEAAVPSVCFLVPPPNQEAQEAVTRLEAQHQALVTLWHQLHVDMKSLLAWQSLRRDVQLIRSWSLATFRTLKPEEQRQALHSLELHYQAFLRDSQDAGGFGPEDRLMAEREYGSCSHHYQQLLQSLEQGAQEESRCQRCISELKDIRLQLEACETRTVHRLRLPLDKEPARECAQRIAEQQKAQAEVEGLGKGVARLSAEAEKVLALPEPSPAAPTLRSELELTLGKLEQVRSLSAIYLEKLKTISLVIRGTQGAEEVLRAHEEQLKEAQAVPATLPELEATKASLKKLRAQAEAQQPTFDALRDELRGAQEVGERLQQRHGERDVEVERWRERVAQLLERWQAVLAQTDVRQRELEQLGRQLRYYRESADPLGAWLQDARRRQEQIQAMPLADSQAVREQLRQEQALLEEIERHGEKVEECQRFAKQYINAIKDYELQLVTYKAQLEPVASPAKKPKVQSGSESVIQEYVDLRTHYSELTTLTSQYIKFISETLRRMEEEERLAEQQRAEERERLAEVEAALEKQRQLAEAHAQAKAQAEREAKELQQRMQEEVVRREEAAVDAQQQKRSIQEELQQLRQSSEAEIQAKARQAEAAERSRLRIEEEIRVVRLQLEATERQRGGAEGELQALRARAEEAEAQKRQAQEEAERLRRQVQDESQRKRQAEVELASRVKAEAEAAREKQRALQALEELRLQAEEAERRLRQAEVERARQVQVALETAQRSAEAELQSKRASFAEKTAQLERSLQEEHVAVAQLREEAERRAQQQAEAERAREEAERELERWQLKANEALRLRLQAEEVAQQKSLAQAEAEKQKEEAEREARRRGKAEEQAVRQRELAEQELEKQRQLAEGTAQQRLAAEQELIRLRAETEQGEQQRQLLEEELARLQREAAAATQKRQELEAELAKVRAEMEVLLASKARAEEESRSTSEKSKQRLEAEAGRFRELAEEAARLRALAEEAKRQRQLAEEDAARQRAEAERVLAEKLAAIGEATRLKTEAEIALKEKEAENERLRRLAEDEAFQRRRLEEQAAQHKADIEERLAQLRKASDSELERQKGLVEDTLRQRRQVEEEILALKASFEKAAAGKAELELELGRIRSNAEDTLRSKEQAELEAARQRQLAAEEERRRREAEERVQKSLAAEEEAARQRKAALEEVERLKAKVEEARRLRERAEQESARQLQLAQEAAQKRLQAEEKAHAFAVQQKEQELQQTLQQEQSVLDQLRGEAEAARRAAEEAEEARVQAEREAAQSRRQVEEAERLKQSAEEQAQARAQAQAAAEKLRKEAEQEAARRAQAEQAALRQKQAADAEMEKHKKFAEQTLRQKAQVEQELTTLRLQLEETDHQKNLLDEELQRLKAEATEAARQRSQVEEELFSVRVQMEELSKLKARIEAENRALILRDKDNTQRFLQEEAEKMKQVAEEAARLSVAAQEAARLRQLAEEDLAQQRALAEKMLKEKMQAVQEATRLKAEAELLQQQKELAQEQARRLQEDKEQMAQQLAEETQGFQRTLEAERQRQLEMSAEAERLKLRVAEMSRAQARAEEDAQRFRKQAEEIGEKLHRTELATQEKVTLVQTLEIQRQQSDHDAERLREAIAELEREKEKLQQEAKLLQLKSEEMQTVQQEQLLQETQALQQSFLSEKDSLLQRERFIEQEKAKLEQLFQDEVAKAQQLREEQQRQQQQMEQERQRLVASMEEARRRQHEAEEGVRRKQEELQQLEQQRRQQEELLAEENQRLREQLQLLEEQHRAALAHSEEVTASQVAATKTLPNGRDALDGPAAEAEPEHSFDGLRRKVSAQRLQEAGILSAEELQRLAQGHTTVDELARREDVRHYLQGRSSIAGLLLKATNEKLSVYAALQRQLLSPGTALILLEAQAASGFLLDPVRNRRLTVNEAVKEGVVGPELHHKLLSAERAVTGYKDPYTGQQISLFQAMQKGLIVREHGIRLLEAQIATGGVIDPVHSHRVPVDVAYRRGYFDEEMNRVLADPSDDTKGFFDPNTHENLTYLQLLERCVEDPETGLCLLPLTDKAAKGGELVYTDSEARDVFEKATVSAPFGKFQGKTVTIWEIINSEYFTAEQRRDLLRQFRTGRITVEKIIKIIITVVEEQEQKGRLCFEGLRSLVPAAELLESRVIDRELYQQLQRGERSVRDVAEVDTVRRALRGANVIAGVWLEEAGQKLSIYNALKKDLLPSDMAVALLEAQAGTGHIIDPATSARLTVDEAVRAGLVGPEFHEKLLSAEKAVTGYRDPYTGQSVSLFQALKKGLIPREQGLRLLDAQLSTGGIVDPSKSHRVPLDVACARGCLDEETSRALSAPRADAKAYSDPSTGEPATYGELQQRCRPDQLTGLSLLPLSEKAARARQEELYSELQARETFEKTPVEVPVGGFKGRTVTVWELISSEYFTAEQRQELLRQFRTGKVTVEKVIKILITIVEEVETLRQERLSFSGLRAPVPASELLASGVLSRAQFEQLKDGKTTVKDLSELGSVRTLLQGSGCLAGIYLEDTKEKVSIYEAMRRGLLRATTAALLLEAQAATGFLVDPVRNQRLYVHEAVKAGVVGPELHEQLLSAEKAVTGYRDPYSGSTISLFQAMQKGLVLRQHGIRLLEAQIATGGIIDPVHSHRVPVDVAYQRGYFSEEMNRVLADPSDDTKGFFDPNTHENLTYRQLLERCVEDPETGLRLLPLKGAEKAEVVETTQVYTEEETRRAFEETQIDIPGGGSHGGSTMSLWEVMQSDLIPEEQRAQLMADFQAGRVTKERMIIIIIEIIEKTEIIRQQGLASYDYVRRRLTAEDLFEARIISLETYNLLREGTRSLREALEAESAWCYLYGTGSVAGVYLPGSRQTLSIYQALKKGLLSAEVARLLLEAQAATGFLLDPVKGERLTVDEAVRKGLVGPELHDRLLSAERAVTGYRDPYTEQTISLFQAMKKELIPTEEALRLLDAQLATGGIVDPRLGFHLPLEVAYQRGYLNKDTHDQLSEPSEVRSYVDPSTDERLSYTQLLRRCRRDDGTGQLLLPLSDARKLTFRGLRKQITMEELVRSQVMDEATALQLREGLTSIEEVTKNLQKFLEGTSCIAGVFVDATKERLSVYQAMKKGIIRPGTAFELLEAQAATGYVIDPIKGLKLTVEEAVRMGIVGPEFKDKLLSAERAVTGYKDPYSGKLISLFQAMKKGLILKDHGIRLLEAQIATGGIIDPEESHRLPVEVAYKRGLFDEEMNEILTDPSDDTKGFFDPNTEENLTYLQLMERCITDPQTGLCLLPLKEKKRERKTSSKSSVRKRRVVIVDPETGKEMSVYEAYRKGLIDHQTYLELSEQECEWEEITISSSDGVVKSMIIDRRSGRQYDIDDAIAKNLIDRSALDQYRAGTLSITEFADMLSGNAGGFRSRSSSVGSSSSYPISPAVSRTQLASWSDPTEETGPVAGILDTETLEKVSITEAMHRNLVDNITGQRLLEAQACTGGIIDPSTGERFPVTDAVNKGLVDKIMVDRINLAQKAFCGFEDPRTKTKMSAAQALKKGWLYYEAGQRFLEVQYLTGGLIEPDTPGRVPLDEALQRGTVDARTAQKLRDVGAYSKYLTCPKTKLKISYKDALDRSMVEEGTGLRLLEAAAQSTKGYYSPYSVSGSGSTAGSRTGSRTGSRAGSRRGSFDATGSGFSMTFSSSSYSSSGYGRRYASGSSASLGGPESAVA
Chain of UniProt P05198 (P05198 whole entry): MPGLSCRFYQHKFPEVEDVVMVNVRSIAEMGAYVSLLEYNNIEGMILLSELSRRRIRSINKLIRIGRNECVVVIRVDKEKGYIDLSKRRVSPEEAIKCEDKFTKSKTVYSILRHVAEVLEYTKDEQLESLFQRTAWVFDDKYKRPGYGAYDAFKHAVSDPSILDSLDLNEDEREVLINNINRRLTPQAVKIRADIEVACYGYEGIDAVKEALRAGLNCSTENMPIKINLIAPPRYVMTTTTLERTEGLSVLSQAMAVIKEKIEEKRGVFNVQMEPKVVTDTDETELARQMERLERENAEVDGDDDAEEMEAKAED

Compound in this test: C#CCNC(=O)CCSSCCC(=O)NCCc1ccc(C=O)c(C=O)c1
Briefly: lysine labeling ratio R10:1 (500 µM / 50 µM probe), SILAC-ABPP in living cells; higher = lower intrinsic lysine reactivity toward the probe, active = 2 or less. The note with it: HeLa; probe concentrations 500 vs 50 µM. Summed up: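 Forward and reverse SILAC label swaps were used with living light and heavy HeLa cells in PBS at room temperature, which were given an alkyne-tagged, disulfide-linked lysine probe at 50 µM or 500 µM. R is the per-lysine filtered median high-probe/low-probe MS1 peptide ratio, with the median then taken across both swap directions. Values are limited to 20.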
Regarding “F13A1 (lysine site: K258) (UniProt P00488)”, the “lysine labeling ratio R10:1” value is 1.15 (active).

“CDH13 (lysine site: K161) (UniProt P55290)”: the “lysine labeling ratio R10:1” value was 6.29 (inactive).

For “CHMP2A (lysine site: K64) (UniProt O43633)”, the “lysine labeling ratio R10:1” value was 5.72 (inactive).

Turning to “TSPAN3 (lysine site: K110) (UniProt O60637)”, the “lysine labeling ratio R10:1” value is 4.07 (inactive).

Turning to UniProt O00487 (lysine site: K154), the “lysine labeling ratio R10:1” value is 0.527 (active).

As to “IGF2R (lysine site: K303) (UniProt P11717)”, the “lysine labeling ratio R10:1” value was 2.37 (inactive).

As to “PAICS (lysine site: K110) (UniProt P22234)”, the “lysine labeling ratio R10:1” value is 3.11 (inactive).

On to “IGF1R (lysine site: K713) (UniProt P08069)”, for which the “lysine labeling ratio R10:1” value is 2.62 (inactive).

Take UniProt Q15149 (lysine site: K4584): the “lysine labeling ratio R10:1” value was 0.906 (active).

Turning to “CD46 (lysine site: K227) (UniProt P15529)”, the “lysine labeling ratio R10:1” value was 6.48 (inactive).

Take “EIF2S1 (lysine site: K190) (UniProt P05198)”: the “lysine labeling ratio R10:1” value was 2.9 (inactive).

Turning to “XRCC6 (lysine site: K317) (UniProt P12956)”, the “lysine labeling ratio R10:1” value was 3.53 (inactive).

For the target UniProt P05787 (lysine site: K483), the “lysine labeling ratio R10:1” value was 2.46 (inactive).

For “TM9SF2 (lysine site: K328) (UniProt Q99805)”, the “lysine labeling ratio R10:1” value is 0.928 (active).

As to UniProt Q16363 (lysine site: K1723), the “lysine labeling ratio R10:1” value is 2.13 (inactive).

In the case of “FRAS1 (lysine site: K1164) (UniProt Q86XX4)”, the “lysine labeling ratio R10:1” value is 1.34 (active).

UniProt P41250 (lysine site: K646): the “lysine labeling ratio R10:1” value is 2.94 (inactive).

As to “MYH9 (lysine site: K1835) (UniProt P35579)”, the “lysine labeling ratio R10:1” value was 1.11 (active).

As for “P4HB (lysine site: K309) (UniProt P07237)”, the “lysine labeling ratio R10:1” value was 1.42 (active).

Turning to “GAS1 (lysine site: K192) (UniProt P54826)”, the “lysine labeling ratio R10:1” value is 1.34 (active).

As to “HNRNPA1 (lysine site: K113) (UniProt P09651)”, the “lysine labeling ratio R10:1” value is 4.81 (inactive).

On to “GAPDH (lysine site: K5) (UniProt P04406)”, for which the “lysine labeling ratio R10:1” value is 1.43 (active).

As for “IARS (lysine site: K132) (UniProt P41252)”, the “lysine labeling ratio R10:1” value is 1.68 (active).

Consider “LAMB1 (lysine site: K1778) (UniProt P07942)”, for which the “lysine labeling ratio R10:1” value is 1.01 (active).

For the target “MYH9 (lysine site: K1392) (UniProt P35579)”, the “lysine labeling ratio R10:1” value is 1.15 (active).

For “MCAM (lysine site: K185) (UniProt P43121)”, the “lysine labeling ratio R10:1” value was 3.4 (inactive).

Regarding “CDK5 (lysine site: K33) (UniProt Q00535)”, the “lysine labeling ratio R10:1” value is 6.8 (inactive).

“HSPD1 (lysine site: K469) (UniProt P10809)”: the “lysine labeling ratio R10:1” value was 4.7 (inactive).

Regarding “PNN (lysine site: K157) (UniProt Q9H307)”, the “lysine labeling ratio R10:1” value was 1.95 (active).

Take “CSRP1 (lysine site: K178) (UniProt P21291)”: the “lysine labeling ratio R10:1” value was 0.76 (active).

As for UniProt P62854 (lysine site: K113), the “lysine labeling ratio R10:1” value was 7.15 (inactive).

As to “CKAP4 (lysine site: K223) (UniProt Q07065)”, the “lysine labeling ratio R10:1” value was 2.5 (inactive).

In the case of “GPC1 (lysine site: K236) (UniProt P35052)”, the “lysine labeling ratio R10:1” value is 3.17 (inactive).

“MTHFD2 (lysine site: K50) (UniProt P13995)”: the “lysine labeling ratio R10:1” value was 3.56 (inactive).

On to “TLN1 (lysine site: K357) (UniProt Q9Y490)”, for which the “lysine labeling ratio R10:1” value is 1.16 (active).

As to “HSPA8 (lysine site: K328) (UniProt P11142)”, the “lysine labeling ratio R10:1” value was 3.91 (inactive).

“PSMA4 (lysine site: K210) (UniProt P25789)”: the “lysine labeling ratio R10:1” value was 1.69 (active).

As to UniProt P48047 (lysine site: K84), the “lysine labeling ratio R10:1” value is 4.75 (inactive).

As to “MSN (lysine site: K316) (UniProt P26038)”, the “lysine labeling ratio R10:1” value is 1.47 (active).

UniProt Q15149 (lysine site: K1401): the “lysine labeling ratio R10:1” value is 3.7 (inactive).
